# According to the supplement of paper PMC3334620:
# Whole data set: some 33,000 sequences, median “E-score (-0.5 to 0.5)” near -0.015, cut for the highest 2% near 0.3. This is one part of a sample in which the highest values are shown more often than they occur.
# Molecular target: T1, Abf1 (UniProt P14164)
# T1 sequence: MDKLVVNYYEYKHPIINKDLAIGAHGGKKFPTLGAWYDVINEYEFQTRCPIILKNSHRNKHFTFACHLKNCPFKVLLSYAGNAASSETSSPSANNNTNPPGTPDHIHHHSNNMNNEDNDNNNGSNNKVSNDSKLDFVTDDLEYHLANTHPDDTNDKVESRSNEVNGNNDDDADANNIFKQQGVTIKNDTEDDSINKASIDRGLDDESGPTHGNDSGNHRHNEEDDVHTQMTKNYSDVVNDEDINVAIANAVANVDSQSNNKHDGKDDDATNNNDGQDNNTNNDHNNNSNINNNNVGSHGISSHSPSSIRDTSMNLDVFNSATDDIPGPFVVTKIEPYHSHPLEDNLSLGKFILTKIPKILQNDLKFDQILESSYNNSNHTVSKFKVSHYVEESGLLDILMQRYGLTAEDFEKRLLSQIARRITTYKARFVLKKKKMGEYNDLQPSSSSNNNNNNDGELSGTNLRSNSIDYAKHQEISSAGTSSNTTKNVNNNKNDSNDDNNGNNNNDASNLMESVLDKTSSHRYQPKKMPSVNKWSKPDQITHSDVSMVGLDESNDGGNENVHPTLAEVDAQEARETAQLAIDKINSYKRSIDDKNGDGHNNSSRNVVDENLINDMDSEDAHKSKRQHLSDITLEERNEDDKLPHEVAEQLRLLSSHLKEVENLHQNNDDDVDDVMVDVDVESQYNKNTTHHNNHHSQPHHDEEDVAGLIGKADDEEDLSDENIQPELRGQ
# Test: PBM E-score (8-mer binding enrichment) (E-score (-0.5 to 0.5)); higher = stronger / more preferred TF binding
# Settings: protein concentration: 200 nM; construct: GST-full length
# Method in brief: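 Full-length yeast transcription factors or their DNA-binding domains, GST-tagged and expressed with PURExpress, were applied at about 100-200 nM to universal all-10-mer Agilent arrays. These arrays had been made double-stranded by primer extension on fresh or once-stripped slides. Detection used fluorescent anti-GST, normalisation used masliner, and E-scores for ungapped eight-base words pooled with reverse complements came from the Universal PBM Analysis Suite.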
row,Sequence,PBM E-score
1,AATGTGCA,0.0308
2,AAGACAAA,0.127
3,GATCGCCA,0.165
4,CCAGAGGG,-0.267
5,AACGATAT,0.385
6,CAGTGAAA,0.0736
7,CACAAAAG,-0.0552
8,ACGAAACC,0.196
9,ACGAAAAC,0.316
10,GAATGAGC,0.051
11,TATGATAA,0.258
12,CGAGCAAA,0.179
13,CACGCAGC,0.00826
14,GTGGTCAA,0.0649
15,AGTATAAG,0.0186
16,AGACCGAC,-0.00992
17,CTTCGTAC,0.414
18,GTAAACCA,-0.0676
19,ACATACGC,-0.0157
20,ACTTCGTC,0.227
21,CGTATGAC,0.334
22,CCTGATCA,0.112
23,ACAGGGGC,-0.194
24,ATGAACCC,-0.0465
25,CAAATCAC,0.19
26,ATTACGTA,0.372

row,Sequence,PBM E-score
1,AGATGATC,0.176
2,CCCGGCCA,-0.267
3,GCGAAAGC,-0.15
4,AAACGGTG,0.129
5,CTTATCAC,0.369
6,CGTATTTA,0.335
7,ACTGACAT,0.0708
8,AGACGACC,0.0722
9,AGTCGTAC,0.169
10,GGCCGTAC,0.367
11,AGCGATAT,0.352
12,GCCTTACC,-0.255
13,CGTATTGA,0.307
14,AATGAAGT,-0.0259
15,CGAATGAC,0.312
16,GCGGCACA,0.112
17,AATCACCC,0.195
18,GTGACAAA,0.412
19,CAACCTAG,-0.0549
20,CATGAACC,-0.00224
21,ACGACAAT,0.329
22,ATCACGGG,0.163
23,CACACGAG,0.107
24,ACTGTCAT,0.0825
25,TGCGTACA,0.0613
26,GGACATCA,0.215

row,Sequence,PBM E-score
1,ATCCGGGC,-0.197
2,ACTGGTAT,0.0243
3,AGCGAGAT,0.0588
4,CGATATTA,0.326
5,CAGACCTC,0.00051
6,ACGTCAAT,0.116
7,GGGTACGA,0.0568
8,AATGACGA,0.36
9,CCCCATCA,-0.235
10,ACGAAGTA,0.169
11,CAGTCGAC,0.137
12,CTCGAATC,-0.0489
13,ACGTACAA,0.218
14,TACGAAGA,0.334
15,GACGGCGA,0.0475
16,TCCGACCA,-0.143
17,GGTGTACA,-0.178
18,CGTATAAC,0.366
19,CAATGATA,0.322
20,GGAGTGAC,0.333
21,GCATACGA,0.0403
22,GACAGACA,0.119
23,GGGATATA,-0.045
24,ACCTGCAT,0.013
25,CGCTGTCC,0.108
26,AATAGTAC,0.132

row,Sequence,PBM E-score
1,GTAGTGAA,0.0467
2,TCGTTCAA,0.357
3,AATTTCAT,0.134
4,AACTTAGC,0.0723
5,TGGGGCAA,-0.281
6,TCGTCTAA,0.298
7,GAGACGAA,0.0822
8,GCAGTGAC,0.15
9,AGCAGATG,-0.0843
10,AAGAACAT,0.157
11,CACGGCGC,0.139
12,AAGGTCGC,0.0476
13,CGACGAAG,0.357
14,GGATGTCA,0.171
15,CGTAATAC,0.303
16,CTACGACA,0.263
17,TCGTCGAA,0.355
18,ACCGGACG,-0.0917
19,CGTACGGA,0.355
20,GCTCACCA,-0.17
21,ATCGTGAC,0.255
22,CGTAAATC,0.131
23,AGTGATCG,0.239
24,ATTACGGC,0.184
25,CACGCTCC,-0.00778
26,CCGTCGCA,0.282

row,Sequence,PBM E-score
1,CATATCAC,0.389
2,GCGTACTA,-0.0501
3,CGTACGCC,0.155
4,CAGCTATA,-0.191
5,CGACGGTC,0.173
6,ATCACTTC,0.376
7,GGACGACC,0.0608
8,AGTGACTG,0.175
9,AACCGGGG,-0.212
10,CAAATAGA,0.0564
11,GCACGAAA,0.336
12,CGGCAGAG,-0.193
13,AGGATTGG,-0.0614
14,CGCCAGAA,-0.0306
15,AACCGTGC,0.306
16,TAGTACGA,0.287
17,CGTAGGAG,0.134
18,GACGCCGA,0.0176
19,CATCCTTC,0.0215
20,CCGTACGA,0.451
21,CGTCACGC,0.145
22,CGACGACG,0.177
23,ATGAGCGC,0.0585
24,AAGATCCT,0.0788
25,CCGTACCA,0.303
26,ATCATCGC,0.301

row,Sequence,PBM E-score
1,CGTTTGGC,0.0893
2,AAACTCCT,-0.13
3,GTAGTCAA,0.106
4,TACACGGA,0.329
5,GCGGACGA,0.276
6,GGAGACTA,-0.107
7,GGGACATA,-0.00523
8,CCGTGCAG,0.192
9,AACGTACG,0.222
10,CGCCGTCA,0.199
11,CAGAAACA,-0.0715
12,ATCGTATC,0.242
13,TGGTGACA,0.357
14,ACTAAAAG,0.0434
15,AGTGATAC,0.385
16,CTGGTAAA,-0.16
17,AACACTGA,-0.142
18,AACACTAG,0.151
19,CTACATAA,-0.118
20,AGCCCACA,-0.0569
21,CAACTGGA,-0.182
22,ACCACACA,-0.0452
23,ACGATACT,0.285
24,ATTCGTCG,0.31
25,CTCTGTGA,-0.118
26,AGTACGGA,0.118

row,Sequence,PBM E-score
1,GCCTAGAC,-0.11
2,AAATTCGT,0.328
3,GATGACGA,0.265
4,AGTCATCA,0.135
5,AGCACTTG,-0.314
6,CAGTACAA,0.0284
7,ACGATCGG,0.168
8,CAGACGAA,0.324
9,ACTCGATA,0.199
10,ATCATTAA,0.307
11,ATCACGAC,0.363
12,CGGAGACG,0.0614
13,TTACGTAA,0.196
14,ACTGGTCT,-0.176
15,AGACTTTA,0.0584
16,AGAATGAG,-0.157
17,CCTGGCCA,-0.161
18,AAAACGCA,0.00195
19,GCAGTTAA,-0.0142
20,AGAAGTGA,0.243
21,CCGAACGG,-0.0461
22,AAAGTGCG,-0.105
